A selection: hits, their analogues and other compounds. The true share with any hit is near 2.2%.
Abeta yeast res = compounds reversing amyloid beta toxicity in yeast | 410,000 tested, 0.063% active | yeast expressing A-beta42, growth rescue, OD600, 48 h; response scale: 0% DMSO, 100% iron-clioquinol control | Potency, µM (doses to about 46.1 µM), most hits filed as activators; further: nearly all actives have a fitted effect of over 55% in size
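Growth rescue measured by 600 nm absorbance after 48 h yeast culture at 30 C with compound. Values normalized between DMSO and an equimolar ferric chloride plus clioquinol control.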
ERG Ets-DNA blk = inhibitors of human ERG Ets domain-DNA interaction. P11308. fluorescence polarization, His-ERG Ets domain / labelled DNA. Potency, µM (doses to about 76.9 µM), for inactives: top-dose FP activity, negative = inhibition, most hits filed as inhibitors. 370,000 tested, 0.028% active. AID 624246; active means well fitted inhibition curve with a large enough effect in the polarisation, with a control signal flat; inconclusive means small, poorly fitted or top-dose-only effect, or effect the other way, or a change in a side signal; inactive means no such curve, though single readings can be large or run the other way; the % refers to the polarisation;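 further: polarization taken with two DNA probes labelled with fluorescein and Texas red; % of control where 0% means no effect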
Target sequence (P11308 whole entry, looked up, the tested form may be a part): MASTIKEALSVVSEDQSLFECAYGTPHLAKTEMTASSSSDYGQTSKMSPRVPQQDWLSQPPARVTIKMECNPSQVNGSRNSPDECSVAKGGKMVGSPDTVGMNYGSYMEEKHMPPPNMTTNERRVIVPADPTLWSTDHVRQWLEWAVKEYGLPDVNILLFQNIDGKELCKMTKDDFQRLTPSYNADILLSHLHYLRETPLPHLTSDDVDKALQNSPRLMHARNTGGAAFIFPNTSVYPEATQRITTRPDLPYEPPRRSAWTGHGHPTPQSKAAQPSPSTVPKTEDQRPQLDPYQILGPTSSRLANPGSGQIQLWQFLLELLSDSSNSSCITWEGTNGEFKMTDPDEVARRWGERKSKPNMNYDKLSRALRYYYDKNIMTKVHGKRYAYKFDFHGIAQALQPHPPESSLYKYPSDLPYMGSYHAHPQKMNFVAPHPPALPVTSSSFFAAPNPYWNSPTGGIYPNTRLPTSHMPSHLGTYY
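His-tagged ERG Ets domain (1 uM in the protein solution; 300mM KCl, 50mM Tris-HCl, 1mM EDTA, 1mM DTT, pH 7.5) received compound, then a probe mix of 5 nM fluorescein-DNA and 100nM Texas-615-DNA. Fluorescence polarization was read for both dyes.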
Mito fusion yeast = inhibitors of mitochondrial division or activators of mitochondrial fusion; Potency, µM (series often up to 46.1 µM), without a hit: at the highest dose growth rescue (activation), most hits filed as activators; S. cerevisiae fusion-defective mutant growth rescue, CellTiterGlo 48 h; 320,000 tested, 0.23% active; further: % of control where 0% means no effect; nearly all actives have a fitted effect of over 45% in size
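Yeast fusion mutant, YPEG (non-fermentable carbon), compound, 48 h at 37C non-permissive; CellTiterGlo added, 10 min RT, luminescence read. Rescued growth = division inhibition.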
FUS yeast rescue = suppressors of FUS proteinopathy in yeast | S. cerevisiae FUS-expressing, growth rescue, OD600, 24 h | Potency, µM (highest dose often 76.6 µM), actives largely listed as activators | 390,000 tested, 0.24% active | AID 1347120;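 further: plate controls were DMSO vehicle for no effect and reference control for full effect; nearly all actives have a fitted effect of over 55% in size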
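FUS-expressing yeast, raffinose-pregrown, induced in 2% galactose minimal medium at OD 0.005; compounds in a dilution series, 24hr at 30C. Growth restoration read as absorbance at 600 nm. CP55940 positive control, DMSO negative.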
TDP-43 yeast inh = TDP-43 toxicity inhibition in yeast | TDP-43 expressing yeast growth rescue, BacTiter-Glo, 24 h | Potency, µM (highest dose often 46.1 µM), for inactives: at the highest dose growth rescue (activation), usual class: activators | 410,000 tested, 1.8% active | AID 652104; further: % of control where 0% means no effect; nearly all actives have a fitted effect of over 50% in size
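Luminescence from BacTiter-Glo reports growth of TDP-43-expressing yeast after 24 hr at 30 deg C with compound. Cells were raffinose-pregrown to mid-log, then seeded in galactose medium at OD600=0.02.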
aSyn rescue = inhibitors of alpha-synuclein toxicity in yeast. Potency, µM (highest dose often 46.1 µM), without a hit: at the top dose growth rescue (activation), most hits filed as activators. 370,000 tested, 0.14% active. AID 652106. Yeast expressing alpha-synuclein, growth rescue, BacTiter-Glo, 24 h; further: % of control where 0% means no effect; nearly all actives have a fitted effect of over 65% in size
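Rescue of yeast growth: cells expressing toxic alpha-synuclein, induced in galactose at OD600 0.02, incubated with compound 24 h at 30 C. ATP luminescence quantified growth; inhibitors of toxicity appear as activators.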
Active calls of the source: *; i = inactive; ? = inconclusive; · = not tested or not shown; [ ] = another dose, or the depositor's remark. Unless noted, the call rests on the fitted dose curve; in most records, active means well fitted curve in the direction sought with a large enough effect; inconclusive means small, poorly fitted or top-dose-only effect, or another doubt; inactive means no such curve, though single readings can be large; an effect the other way counts as inactive or inconclusive. Potency means the concentration at half of the fitted maximal effect.

SMILES	Abeta yeast res	ERG Ets-DNA blk	Mito fusion yeast	FUS yeast rescue	TDP-43 yeast inh	aSyn rescue
COc1ccc(Cl)cc1NC(=O)C1CCCN(c2ncnc3c2nc2n3CCCCC2)C1 (centres undefined)	i	5.6%	-1.3%	i	14.1µM*	4.6%
O=C(NCc1ccc(C(F)(F)F)cc1)c1ccc(-c2cccnc2)c2ccoc12	i	·	·	?	12.6µM*	-4.8%
CCCCNC(=O)N1CCN(C(c2ccccc2)c2ccccc2)CC1	i	18.9%	17.8µM*	i	-4.0%	-2.1%
CC1CN(C(=O)COC(=O)/C=C/c2ccccc2)CC(C)O1 (centres undefined)	i	·	·	i	27.9%	2.9%
COC(=O)c1c(C)oc2ccc(N(C(=O)c3ccncc3)S(=O)(=O)c3cc(C)c(C)cc3C)cc12	i	4.2%	·	i	0.0%	·
Cc1cc(C)c(S(=O)(=O)N2CCN(C(=O)c3c(C)nn(-c4ccccc4)c3Cl)CC2)c(C)c1	i	10.9%[15.4 µM]	·	·	-25.2%	4.1%
CCC[C@H]1[C@@H](NC(=O)c2cccc(N(C)C)c2)CC[C@@]23CCCN2C(=O)CCC[C@@H]13	·	·	·	i	·	·
COc1ccc(Cn2c(CCC(=O)Nc3ccc(Br)c(C)c3)nc3cccnc32)cc1	?	2.8%	·	i	?	·
O=[N+]([O-])c1ccc(CNc2ccc(Cl)cc2)s1	?	5.4%	-4.1%	i	?	-9.2%
Brc1ccc(OCc2nc(-c3ccccn3)n[nH]2)cc1	i	-10.4%	-4.1%	i	15.8µM*	?
Cc1ccc(-c2cc(C(=O)NC3=NCCS3)c3ccccc3n2)cc1C	i	45.9%	-2.2%	?	?	-34.8%
O=C(N/N=C/c1ccc(O)cc1)NC12CC3CC(CC(C3)C1)C2	i	18.2%	2.3%	i	11.2µM*	-8.0%
COc1cccc(C(O)c2nc(-c3ccccc3)cs2)c1 (centres undefined)	i	·	·	i	15.8µM*	20.5%
Cc1ccc(Cl)cc1N(C)C(=O)c1cc2ccc3cccnc3c2[nH]1	i	0.4%	·	?	25.1µM*	·
O=C(COC(=O)c1n[nH]c(=O)c2ccccc12)Nc1cccc(S(=O)(=O)N2CCOCC2)c1	i	7.6%	·	39.8µM*	-13.3%	-3.4%
Cc1ccccc1NC(=O)C[C@H]1CC[C@H]2[C@@H](COc3ccc(NC(=O)Nc4ccccc4)cc3C(=O)N2C)O1	·	·	·	i	·	·
CCCN(CC(=O)Nc1cccc(Br)c1)CC(=O)Nc1ccc(F)c(F)c1F	i	1.3%	1.6%	i	14.1µM*	?
Cc1ccc(S(=O)(=O)N2CCN(c3nc(-c4cncn4C)nc4ccccc34)CC2)cc1	·	·	·	·	·	2.2%
CCOC(=O)C1=NNC(C(=O)OCC)C1C(=O)OCC (centres undefined)	i	4.9%	·	i	-24.7%	-0.3%
CCCN(Cc1nnc(-c2ccccc2Cl)o1)C(=O)COc1ccc(Cl)cc1	i	-0.6%	18.3%	·	35.5µM*	6.2%
COc1ccc(C2=NN(C(C)=O)CC2c2cccc([N+](=O)[O-])c2)cc1 (centres undefined)	·	-13.2%	-8.7%	i	11.2µM*	10.6%
CCOC(=O)CSc1nc2c([nH]c3ccccc32)c(=O)n1-c1ccc(OCC)cc1	i	6.5%	·	i	14.3%	-5.6%
COc1ccccc1CSc1nc2n(n1)C(c1ccccc1)C(C(=O)Nc1ccc(C)cc1)=C(C)N2 (centres undefined)	i	-0.7%	·	i	10.3%	·
Cn1c2ccccc2c2nnc(SCCOc3ccccc3)nc21	·	·	·	·	·	1.3%
Cc1ccc(CCNC(=O)c2ccc3c(c2)N(Cc2ccccc2)C(=O)c2ccccc2S3=O)cc1 (centres undefined)	i	-5.5%	·	i	-2.4%	·
Cc1ccc(NC(=O)Cn2nnc(-c3ccccc3F)n2)cc1C	·	·	·	i	·	·
CC(C)(C)C(=O)Nc1nnc(COc2ccc(Cl)cc2)s1	?	3.8%	7.4%	i	11.2µM*	25.6%
CC(C)C(=O)Nc1sc2c(c1C#N)CCCCC2	i	-4.9%	10.0%	i	12.6µM*	8.3%

Bioassay records: PubChem, National Center for Advancing Translational Sciences (NCATS)
